# Assay results from the supplement of paper PMC11732987, “Enantioselective OTUD7B fragment discovery through chemoproteomics screening and high-throughput optimisation” (Communications Chemistry, 2025).
# Values without a mark were called inactive.
# Columns and labels:
# Test in all cases: log2 ratio of Biotin-Ahx-Ub-VS probe labelling (fragment/DMSO); higher = less target engagement (more negative = stronger competition), active = hit call of the paper (q ≤ 0.05, log2 ratio ≤ -1)
# Conditions in all cases: compound concentration: 200 uM; treatment time: 3 h
# ALG13 = molecular target: T1, ALG13 (UniProt Q9NP73)
# T1 sequence (whole entry): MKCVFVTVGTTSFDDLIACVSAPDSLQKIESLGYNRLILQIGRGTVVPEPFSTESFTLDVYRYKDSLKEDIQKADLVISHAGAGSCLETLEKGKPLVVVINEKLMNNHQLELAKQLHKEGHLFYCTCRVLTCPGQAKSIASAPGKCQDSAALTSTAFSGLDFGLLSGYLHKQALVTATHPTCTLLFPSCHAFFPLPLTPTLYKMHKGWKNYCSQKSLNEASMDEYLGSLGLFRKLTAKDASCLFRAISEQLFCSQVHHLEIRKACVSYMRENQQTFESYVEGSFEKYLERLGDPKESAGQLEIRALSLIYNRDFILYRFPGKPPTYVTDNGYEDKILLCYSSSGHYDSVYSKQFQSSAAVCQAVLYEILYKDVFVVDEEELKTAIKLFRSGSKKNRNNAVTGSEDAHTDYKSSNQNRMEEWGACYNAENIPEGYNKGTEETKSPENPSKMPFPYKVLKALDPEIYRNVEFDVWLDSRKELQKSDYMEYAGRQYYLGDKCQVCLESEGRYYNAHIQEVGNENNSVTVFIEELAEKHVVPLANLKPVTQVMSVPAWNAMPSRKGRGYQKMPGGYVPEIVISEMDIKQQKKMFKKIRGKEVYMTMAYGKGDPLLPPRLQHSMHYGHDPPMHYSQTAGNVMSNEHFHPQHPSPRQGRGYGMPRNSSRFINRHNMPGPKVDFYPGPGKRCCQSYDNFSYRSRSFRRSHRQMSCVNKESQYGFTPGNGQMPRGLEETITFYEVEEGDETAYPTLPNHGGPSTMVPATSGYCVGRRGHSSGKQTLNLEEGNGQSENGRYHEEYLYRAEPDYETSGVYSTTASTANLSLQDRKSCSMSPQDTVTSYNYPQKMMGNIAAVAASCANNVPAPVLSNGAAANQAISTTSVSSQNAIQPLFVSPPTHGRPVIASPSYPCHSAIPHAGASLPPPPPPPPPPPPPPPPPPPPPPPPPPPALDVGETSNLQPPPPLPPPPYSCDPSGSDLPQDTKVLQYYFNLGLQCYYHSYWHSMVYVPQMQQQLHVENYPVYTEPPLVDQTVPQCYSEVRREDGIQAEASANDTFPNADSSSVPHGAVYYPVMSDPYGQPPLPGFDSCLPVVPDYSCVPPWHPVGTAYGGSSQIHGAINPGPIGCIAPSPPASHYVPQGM
# How it was run: (§1)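 Lysate from HEK293T cells, 495 µg per sample in Tris/CHAPS/IGEPAL buffer with protease inhibitors, was treated for 3 h in triplicate with fragment at 200 µM or vehicle. Biotin-Ahx-Ub-VS was next added at 0.5 µM final for 1 h. The labelled DUBs were enriched with NeutrAvidin, digested with LysC and trypsin, and run by diaPASEF LC-MS/MS, with values given as average log2 fragment/vehicle ratios by unpaired t-test on global-median-normalised Spectronaut quantities of proteins with ≥2 unique peptides.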
# ATXN3 = ATXN3 (UniProt P54252)
# Chain of ATXN3 (P54252 whole entry): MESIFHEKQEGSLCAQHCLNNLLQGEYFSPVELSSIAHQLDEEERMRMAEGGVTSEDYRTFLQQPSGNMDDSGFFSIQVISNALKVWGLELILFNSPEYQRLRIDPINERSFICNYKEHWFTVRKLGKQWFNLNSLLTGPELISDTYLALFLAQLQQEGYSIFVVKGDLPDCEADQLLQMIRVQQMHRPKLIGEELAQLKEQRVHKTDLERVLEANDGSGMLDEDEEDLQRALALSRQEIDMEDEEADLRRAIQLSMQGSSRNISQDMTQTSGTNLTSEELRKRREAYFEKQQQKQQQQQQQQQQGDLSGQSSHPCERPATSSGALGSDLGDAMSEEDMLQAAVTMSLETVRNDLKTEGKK
# How it was run: as §1
# BAP1 = molecular target: T2, BAP1 (UniProt Q92560)
# T2 sequence (whole entry): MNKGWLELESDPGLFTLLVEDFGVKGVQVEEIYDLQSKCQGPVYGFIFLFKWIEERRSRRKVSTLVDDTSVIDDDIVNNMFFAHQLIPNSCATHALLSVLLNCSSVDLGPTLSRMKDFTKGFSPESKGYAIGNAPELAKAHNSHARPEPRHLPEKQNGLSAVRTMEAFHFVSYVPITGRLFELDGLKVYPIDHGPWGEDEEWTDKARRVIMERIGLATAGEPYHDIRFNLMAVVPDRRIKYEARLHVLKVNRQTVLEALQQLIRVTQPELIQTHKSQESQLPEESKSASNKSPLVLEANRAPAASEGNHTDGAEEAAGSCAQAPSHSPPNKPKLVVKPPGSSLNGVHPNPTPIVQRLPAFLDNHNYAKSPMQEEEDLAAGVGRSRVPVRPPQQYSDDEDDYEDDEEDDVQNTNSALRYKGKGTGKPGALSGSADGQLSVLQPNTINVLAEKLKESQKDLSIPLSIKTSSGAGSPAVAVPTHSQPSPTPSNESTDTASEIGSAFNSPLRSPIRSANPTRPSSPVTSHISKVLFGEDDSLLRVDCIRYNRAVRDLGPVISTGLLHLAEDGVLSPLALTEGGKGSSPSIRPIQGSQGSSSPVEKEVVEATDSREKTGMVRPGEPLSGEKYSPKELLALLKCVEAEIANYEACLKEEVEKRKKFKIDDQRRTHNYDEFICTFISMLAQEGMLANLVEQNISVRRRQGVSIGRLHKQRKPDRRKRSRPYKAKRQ
# How it was run: as §1
# EIF3F = EIF3F (UniProt O00303)
# Chain of EIF3F (O00303 whole entry): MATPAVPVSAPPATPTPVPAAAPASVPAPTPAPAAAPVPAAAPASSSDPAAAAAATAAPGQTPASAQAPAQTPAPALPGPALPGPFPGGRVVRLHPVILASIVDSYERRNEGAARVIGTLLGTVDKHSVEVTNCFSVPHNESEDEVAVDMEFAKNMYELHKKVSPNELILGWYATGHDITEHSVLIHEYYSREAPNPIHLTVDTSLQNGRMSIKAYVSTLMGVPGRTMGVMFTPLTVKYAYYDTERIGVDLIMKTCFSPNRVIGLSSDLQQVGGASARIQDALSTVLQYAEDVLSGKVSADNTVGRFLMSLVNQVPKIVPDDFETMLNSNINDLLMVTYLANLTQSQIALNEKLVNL
# How it was run: as §1
# EIF3H = EIF3H (UniProt O15372)
# Chain of EIF3H (O15372 whole entry): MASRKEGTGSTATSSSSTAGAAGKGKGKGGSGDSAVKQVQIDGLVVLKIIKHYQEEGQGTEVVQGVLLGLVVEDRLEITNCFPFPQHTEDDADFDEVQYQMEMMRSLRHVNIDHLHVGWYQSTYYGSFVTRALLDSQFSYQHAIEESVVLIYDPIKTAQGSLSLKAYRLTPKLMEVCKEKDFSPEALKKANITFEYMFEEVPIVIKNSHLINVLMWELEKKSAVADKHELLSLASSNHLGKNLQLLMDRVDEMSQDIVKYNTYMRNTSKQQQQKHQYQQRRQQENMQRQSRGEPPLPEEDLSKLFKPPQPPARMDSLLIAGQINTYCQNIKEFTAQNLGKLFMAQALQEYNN
# How it was run: as §1
# FAM105A = molecular target: T3, FAM105A (UniProt Q9NUU6)
# T3 sequence (whole entry): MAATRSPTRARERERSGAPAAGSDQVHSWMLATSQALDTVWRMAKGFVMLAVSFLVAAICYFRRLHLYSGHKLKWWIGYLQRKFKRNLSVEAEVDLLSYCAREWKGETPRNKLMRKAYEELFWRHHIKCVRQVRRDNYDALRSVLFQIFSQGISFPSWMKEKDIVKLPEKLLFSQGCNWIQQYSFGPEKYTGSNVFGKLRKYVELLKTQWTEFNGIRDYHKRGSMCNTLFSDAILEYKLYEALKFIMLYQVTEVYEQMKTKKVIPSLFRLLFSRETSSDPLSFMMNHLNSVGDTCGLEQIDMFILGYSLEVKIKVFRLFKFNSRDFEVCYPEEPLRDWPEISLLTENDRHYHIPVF
# How it was run: as §1
# OTUB1 = OTUB1 (UniProt Q96FW1)
# Chain of OTUB1 (Q96FW1 whole entry): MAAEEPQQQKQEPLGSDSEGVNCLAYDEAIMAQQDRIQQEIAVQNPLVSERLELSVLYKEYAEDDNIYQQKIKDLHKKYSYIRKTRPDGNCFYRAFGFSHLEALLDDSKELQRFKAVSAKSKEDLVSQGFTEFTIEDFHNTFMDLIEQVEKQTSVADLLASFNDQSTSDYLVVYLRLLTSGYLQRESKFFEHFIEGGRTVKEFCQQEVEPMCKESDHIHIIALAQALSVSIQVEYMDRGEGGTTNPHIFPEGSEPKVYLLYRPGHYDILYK
# How it was run: as §1
# OTUD4 = molecular target: T4, OTUD4 (UniProt Q01804)
# T4 sequence (whole entry): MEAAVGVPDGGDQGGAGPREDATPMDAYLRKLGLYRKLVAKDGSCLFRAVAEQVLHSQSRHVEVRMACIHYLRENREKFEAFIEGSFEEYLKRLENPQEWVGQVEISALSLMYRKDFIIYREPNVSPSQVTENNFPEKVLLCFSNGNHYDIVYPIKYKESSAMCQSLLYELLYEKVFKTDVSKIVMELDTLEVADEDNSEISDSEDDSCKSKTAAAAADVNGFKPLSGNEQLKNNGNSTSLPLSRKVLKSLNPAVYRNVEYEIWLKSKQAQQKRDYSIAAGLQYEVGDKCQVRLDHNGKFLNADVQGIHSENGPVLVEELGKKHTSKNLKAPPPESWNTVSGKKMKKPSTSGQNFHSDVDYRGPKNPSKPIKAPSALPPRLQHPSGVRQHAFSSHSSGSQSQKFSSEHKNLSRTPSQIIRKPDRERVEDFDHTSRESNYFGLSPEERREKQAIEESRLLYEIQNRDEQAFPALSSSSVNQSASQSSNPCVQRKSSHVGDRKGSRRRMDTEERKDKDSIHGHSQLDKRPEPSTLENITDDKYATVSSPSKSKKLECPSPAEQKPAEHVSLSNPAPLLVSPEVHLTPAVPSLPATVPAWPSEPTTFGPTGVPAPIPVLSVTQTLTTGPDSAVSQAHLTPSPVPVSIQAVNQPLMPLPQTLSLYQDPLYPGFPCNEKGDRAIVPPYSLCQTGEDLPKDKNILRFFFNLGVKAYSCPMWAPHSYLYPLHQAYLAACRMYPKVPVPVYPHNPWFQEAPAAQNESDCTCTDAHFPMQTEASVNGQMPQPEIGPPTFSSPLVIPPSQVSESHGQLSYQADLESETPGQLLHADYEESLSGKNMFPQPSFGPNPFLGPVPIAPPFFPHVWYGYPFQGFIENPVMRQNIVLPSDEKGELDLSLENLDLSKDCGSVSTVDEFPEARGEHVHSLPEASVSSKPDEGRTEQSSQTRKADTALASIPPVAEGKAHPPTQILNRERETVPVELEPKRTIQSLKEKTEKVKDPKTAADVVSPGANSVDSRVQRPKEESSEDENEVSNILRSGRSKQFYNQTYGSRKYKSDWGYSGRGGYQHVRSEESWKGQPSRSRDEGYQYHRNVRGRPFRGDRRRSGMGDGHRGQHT
# How it was run: as §1
# OTUD5 = molecular target: T5, OTUD5 (UniProt Q96G74)
# T5 sequence (whole entry): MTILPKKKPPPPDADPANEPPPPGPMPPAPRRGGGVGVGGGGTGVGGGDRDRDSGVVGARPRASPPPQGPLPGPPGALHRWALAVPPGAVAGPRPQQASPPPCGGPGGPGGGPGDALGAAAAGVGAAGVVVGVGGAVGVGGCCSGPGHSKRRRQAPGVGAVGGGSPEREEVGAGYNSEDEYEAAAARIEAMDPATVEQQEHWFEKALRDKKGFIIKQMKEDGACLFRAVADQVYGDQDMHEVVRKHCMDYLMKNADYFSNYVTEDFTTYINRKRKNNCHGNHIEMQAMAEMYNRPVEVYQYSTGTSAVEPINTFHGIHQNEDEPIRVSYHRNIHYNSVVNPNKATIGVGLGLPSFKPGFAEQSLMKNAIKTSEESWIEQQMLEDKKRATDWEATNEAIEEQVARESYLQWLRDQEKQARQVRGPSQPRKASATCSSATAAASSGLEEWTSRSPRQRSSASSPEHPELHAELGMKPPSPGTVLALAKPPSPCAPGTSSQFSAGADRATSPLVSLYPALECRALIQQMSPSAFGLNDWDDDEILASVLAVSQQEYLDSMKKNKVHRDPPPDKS
# How it was run: as §1
structure (smiles),measurement,setting,value
CC(NC(=O)CCl)c1cc2n(n1)CCCC2.Cl (centres undefined),log2 ratio of Biotin-Ahx-Ub-VS probe labelling,ALG13,0.164
same,log2 ratio of Biotin-Ahx-Ub-VS probe labelling,ATXN3,0.242
same,log2 ratio of Biotin-Ahx-Ub-VS probe labelling,BAP1,-1.36 (active)
same,log2 ratio of Biotin-Ahx-Ub-VS probe labelling,EIF3F,-0.359
same,log2 ratio of Biotin-Ahx-Ub-VS probe labelling,EIF3H,0.193
same,log2 ratio of Biotin-Ahx-Ub-VS probe labelling,FAM105A,-0.0943
same,log2 ratio of Biotin-Ahx-Ub-VS probe labelling,OTUB1,0.0152
same,log2 ratio of Biotin-Ahx-Ub-VS probe labelling,OTUD4,0.133
same,log2 ratio of Biotin-Ahx-Ub-VS probe labelling,OTUD5,-0.0818
